From the supplement of paper PMC13380429

Test system: Vero E6 infected with SARS-CoV-2
Test: inhibition of SARS-CoV-2 cytopathic effect; higher = more antiviral protection, active = above 15
Details: 48 h

Measured: inhibition of SARS-CoV-2 cytopathic effect

C1CCC(NC2CCCCC2)CC1 [dicyclohexylamine]
inactive: 1 nM 2.51% | 8.33 nM 6.58% | 100 nM 13.2% | 833.33 nM 0.43% | 10000 nM -2.8%

CCCC(C)(COC(N)=O)COC(=O)NC(C)C (stereo not given)
inactive: 1 nM 1.17% | 8.33 nM 2.25% | 100 nM 2.38% | 833.33 nM 4.43% | 10000 nM 0.83%

N=C(N)NC(=O)Cc1c(Cl)cccc1Cl [guanfacine]
inactive: 1 nM 3.14% | 8.33 nM 4.91% | 100 nM -3.11% | 833.33 nM 1.89% | 10000 nM -0.42%

COc1cc(-c2ncn(/C=C\C(=O)OC(C)C)n2)cc(C(F)(F)F)c1
inactive: 1 nM -1.83% | 8.33 nM -2.94% | 100 nM -8.02% | 833.33 nM -12.1% | 10000 nM -11.7%

c1ccc2sc(N3CCN(Cc4ccc5c(c4)OCO5)CC3)nc2c1 [2-[1-(4-piperonyl)piperazinyl]benzothiazole]
inactive: 1 nM -3.54% | 8.33 nM -1.04% | 100 nM -3.92% | 833.33 nM -3.68% | 10000 nM -2.73%

CCCCCCCCNC(=O)/C(C#N)=C/c1cn(CCCN(C)C)c2ccccc12 [dynole-34-2]
inactive: 1 nM 5.01% | 8.33 nM 2.28% | 100 nM 2.72% | 833.33 nM 0.28% | 10000 nM 12.6%

CC(C)c1cccc2c1OC(C(C)C)C(=S)N2CC(=O)O (stereo not given)
inactive: 1 nM -0.74% | 8.33 nM 3.31% | 100 nM 1.03% | 833.33 nM 1.02% | 10000 nM -0.31%

CCOC(=O)c1ncn2c1CN(C)C(=O)c1cc(F)ccc1-2 [flumazenil]
inactive: 1 nM -5.56% | 8.33 nM -4.56% | 100 nM -4.89% | 833.33 nM -4.65% | 10000 nM -1.96%

CCN(CC)CCOC(=O)C1(c2ccc([N+](=O)[O-])cc2)CCCC1 [nitrocaramiphen]
inactive: 1 nM -3.06% | 8.33 nM 1.17% | 100 nM 1.69% | 833.33 nM -0.19% | 10000 nM -0.92%

CCOC(=O)/C=C(C)/C=C/C=C(C)/C=C/c1c(C)cc(OC)c(C)c1C [etretinate]
inactive: 1 nM -2.16% | 8.33 nM 0.11% | 100 nM 0.84% | 833.33 nM 2.68% | 10000 nM 3.85%

O=C1c2ccccc2C(Cc2ccncc2)(Cc2ccncc2)c2ccccc21
inactive: 1 nM 1.49% | 8.33 nM -1.95% | 100 nM -1.48% | 833.33 nM -2.88% | 10000 nM -3.65%

COc1cc(NC(=O)Nc2cccc(CNC(=O)O[C@H]3CCOC3)c2)ccc1-c1cnco1 [merimepodib]
inactive: 1 nM 0.31% | 8.33 nM 0.11% | 100 nM -0.15% | 833.33 nM 2.5% | 10000 nM 8.45%

Cc1cc(NC(=O)C(c2ccccc2)N2CCCc3ccccc32)no1 (stereo not given)
inactive: 1 nM 0.33% | 8.33 nM -0.92% | 100 nM 1.85% | 833.33 nM 0.35% | 10000 nM 3.91%

CCNCCCNCCCCNCCCNCC
inactive: 1 nM -0.97% | 8.33 nM 1.01% | 100 nM 3.25% | 833.33 nM 3.4% | 10000 nM 11.4%

COc1ccc(C2CC(c3c(O)cc(C)oc3=O)=NCCS2)c(OC)c1 (stereo not given)
inactive: 1 nM 0.21% | 8.33 nM 3.01% | 100 nM -2.07% | 833.33 nM -0.81% | 10000 nM -8.62%

COc1ccc2c(c1)/C(=C/c1cnc[nH]1)C(=O)N2
inactive: 1 nM 0.21% | 8.33 nM -1.7% | 100 nM -1.87% | 833.33 nM 4.89% | 10000 nM 6.28%

c1ccc(C[C@H](c2ccccc2)N2CCCCC2)cc1 (racemic) [1-(1,2-diphenylethyl)piperidine-(+/-)]
inactive: 1 nM 0.78% | 8.33 nM 0.67% | 100 nM 0.96% | 833.33 nM 0.92% | 10000 nM 2.17%

CC(C)N1Cc2cc(S(C)(=O)=O)ccc2N(CCN2CC=C(c3c[nH]c4cc(F)ccc34)CC2)S1(=O)=O
inactive: 1 nM -0.02% | 8.33 nM 5.05% | 100 nM 2.58% | 833.33 nM 1.15% | 10000 nM 4%

Cc1c(Cl)c(C)[n+]([O-])c(Cl)c1-c1noc(-c2cc(O)c(O)c([N+](=O)[O-])c2)n1 [opicapone]
inactive: 1 nM 2.55% | 8.33 nM 1.95% | 100 nM 0.21% | 833.33 nM 0.43% | 10000 nM -1.39%
